# PubChem BioAssay (Tox21)
# Inconclusive results are not listed. Activity calls are given as the source filed them. Calls follow the shape of the dose curve; as a rule, active = well fitted cell-killing curve with a large enough effect in the repeat runs; inconclusive = weak or mixed curves, or effect the other way; inactive = no such curve, though single readings can be large or run the other way.
# Test: qHTS assay to identify small molecule agonists of the vitamin D receptor (VDR) signaling pathway - cell viability counter screen (AID 743224); also: nearly all actives have a fitted effect of over 50% in size
# Conditions: VDR-bla HEK293T viability, CellTiter-Glo luminescence, 16 h; series mostly up to 62.6 µM; activity change, negative = cytotoxicity: at the top concentration
# Method in brief: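 Compounds were pin-transferred onto VDR-bla cells plated 4 h earlier; following 16 h incubation at 37C, cell viability was quantified by CellTiter-Glo luminescence after 30 min at room temperature.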
# % is scaled to controls: 0 for no effect and ±100 for the full control effect.
row,SMILES,"activity change, negative = cytotoxicity"
1,NNS(=O)(=O)c1ccc(Oc2ccc(S(=O)(=O)NN)cc2)cc1,-7.66% (inactive)
2,CN(C)C(=O)NC1(c2ccccc2)CCN(CCC[C@]2(c3ccc(Cl)c(Cl)c3)CCCN(C(=O)c3ccccc3)C2)CC1,-21.3% [at 29.1 µM] (inactive)
3,OCC(CBr)(CBr)CBr,-7.19% (inactive)
4,NC(Cc1ccc(F)cc1)C(=O)O (configuration not stated),0.52% [at 5.95 µM] (inactive)
5,O=c1oc2c(O)c(O)cc3c(=O)oc4c(O)c(O)cc1c4c23,11.5% [at 29.1 µM] (inactive)
6,CCOc1ccccc1N,1.45% (inactive)
7,O=c1[nH]c(=O)n([C@H]2C[C@H](O)[C@@H](CO)O2)cc1C(F)(F)F,-3.03% (inactive)
8,CN1[C@@H]2CC[C@H]1CC(OC(=O)c1c[nH]c3ccccc13)C2 (some centres not stated),0.358% (inactive)
9,Nc1ccc(Oc2ccc(N)c(N)c2)cc1,-14.9% (inactive)
10,O=[N+]([O-])c1nccn1CO[C@@H](CO)[C@H](O)CO,0.437% (inactive)
11,CNCCC(Oc1ccccc1OC)c1ccccc1 (configuration not stated),-2.24% (inactive)
12,OCc1ccccc1O,0.848% (inactive)
13,CCCOCCC,9.59% (inactive)
14,NC(=O)Cc1cccc(C(=O)c2ccccc2)c1N,12.3% (inactive)
15,Cc1cc(S(=O)(=O)O)c(N)cc1Cl,-14.8% [at 81.1 µM] (inactive)
16,OC[C@H]1O[C@@H](O[C@H]2[C@H](O)[C@@H](O)[C@H](O)O[C@@H]2CO)[C@H](O)[C@@H](O)[C@H]1O,18.2% (inactive)
17,CN(CCCN1c2ccccc2CCc2ccccc21)CC(=O)c1ccc(Cl)cc1,-26.3% (inactive)
18,CC1=C2[C@H](/C=C(\C)C(=O)O)CC[C@@H](C)[C@H]2CC1,-12.8% [at 81.1 µM] (inactive)
19,CCCCC(=O)O[C@]1(C(=O)CO)[C@H](C)C[C@H]2[C@@H]3CCC4=CC(=O)C=C[C@]4(C)[C@@]3(F)[C@@H](O)C[C@@]21C,12.7% (inactive)
20,COC(=O)N[C@H](C(=O)N[C@@H](Cc1ccccc1)[C@@H](O)CN(Cc1ccc(-c2ccccn2)cc1)NC(=O)[C@@H](NC(=O)OC)C(C)(C)C)C(C)(C)C,3.46% (inactive)
21,Cn1cnc2c(F)c(Nc3ccc(Br)cc3Cl)c(C(=O)NOCCO)cc21,2.2% (inactive)
22,O=C(Cl)c1cccc([N+](=O)[O-])c1,3.05% (inactive)
23,O=C(O[C@@H](C(=O)O)[C@@H](OC(=O)c1ccccc1)C(=O)O)c1ccccc1,17.1% [at 81.1 µM] (inactive)
24,NC1=NCC2c3ccccc3Cc3ccccc3N12 (configuration not stated),-4.57% (inactive)
25,CC1=NN(c2cc(Cl)c(S(=O)(=O)O)cc2Cl)C(=O)C1N=Nc1ccc(S(=O)(=O)O)cc1 (configuration not stated),8.67% (inactive)
26,CCOC(=O)COc1ccc2c(c1)CC(NCC(O)c1cccc(Cl)c1)CC2 (configuration not stated),-14.2% (inactive)
27,CN1CCN(C2=Nc3cc(F)ccc3Cc3ccccc32)CC1,-10.5% (inactive)
